Compounds with a hit are over-represented: about 14% of the library has one in this group of screens.
MARV entry inh: Marburg virus entry inhibition | Marburg virus pseudotyped entry inhibition, cell reporter | hit rate 1.8% among 300,000 | Potency, µM (titrated, usually from 37.8 µM), for the others: at the highest dose activity change, negative = inhibition, most hits filed as inhibitors; calls by dose curve; tested in HEK293 cells; note: potency is the fitted concentration of half-maximal effect
HCV inh: HCV inhibition | Huh7.5.1 HCVcc-Cre infection, luciferase reporter, 44 h | Potency, µM (doses to about 41.8 µM), for inactives: at the highest dose activity change, negative = inhibition, most hits filed as inhibitors | hit rate 3.4% among 340,000 | AID 651820; note: potency is the fitted concentration of half-maximal effect
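A cell-based infection assay in which seeded cells (1,000 per well) receive test compound after 4 h, are inoculated with HCVcc-Cre at approximately 0.5 moi, and are incubated 44 h before luminescence detection.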
Pf growth 96h: P. falciparum growth inhibition at 96 hours. P. falciparum luciferase reporter growth, 96 h. AID 504834. hit rate 6.9% among 320,000. Potency, µM (series often up to 28.7 µM), for the others: at the highest dose activity change, negative = inhibition, actives largely listed as inhibitors; note: potency is the fitted concentration of half-maximal effect
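Plates of compound plus infected erythrocytes (2% hematocrit, 0.05% parasitemia final) incubate 96 hours, 37 C, 5% CO2. Detection reagent added; reduced luminescence from the parasites' luciferase reporter flags inhibition.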
Pf growth 48h: P. falciparum growth inhibition at 48 hours (one generation). P. falciparum luciferase growth in erythrocytes, 48 h. hit rate 5.9% among 310,000. Potency, µM (doses to about 28.7 µM), for the others: top-dose activity change, negative = inhibition, usual class: inhibitors. AID 504832; note: potency is the fitted concentration of half-maximal effect
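Parasite viability was followed by luminescence of a genomically integrated firefly luciferase. Cultures held 0.1% parasitemia at 2% hematocrit (final), incubated under 5% CO2 at 37 C.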
LASV entry inh: inhibitors of Lassa virus binding or cell entry. Lassa virus pseudotype entry inhibition, cell reporter. Potency, µM (doses to about 37.9 µM), inactives show at the top dose activity change, negative = inhibition, hits mostly inhibitors. hit rate 1.2% among 300,000. AID 540256; calls by dose curve; tested in HEK293 cells; note: potency is the fitted concentration of half-maximal effect; nearly all actives have a fitted effect of over 50% in size
HCMV inh: inhibitors of human cytomegalovirus. HFF cells, HCMV-luciferase reporter, 72 h; active compounds read low. activity change, negative = inhibition, % at 57.5 µM. hit rate 4.5% among 410,000. AID 1259415; in the data active = activity change below about -60%; inconclusive = no clear call, values can overlap the other calls; inactive = above about -39%
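HFF cells seeded 16 h at 37C, treated with compounds, infected with luciferase-reporter HCMV at MOI 1 PFU/cell; luciferase read at 72 h post infection, normalized to buffer-only and Salinomycin controls.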
The depositor's hits bear a star; ? = inconclusive; . = not tested or not shown; [ ] = dose if it differs, or a comment. Unless noted, calls come from the whole dose curve; as a rule, active = well fitted inhibition curve with a large enough effect; inconclusive = small, poorly fitted or top-dose-only effect, or another doubt; inactive = no such curve, though single readings can be large or run the other way. % is set by controls: 0 for no effect and ±100 for the full control effect.

SMILES	MARV entry inh	HCV inh	Pf growth 96h	Pf growth 48h	LASV entry inh	HCMV inh
Cc1ccsc1CN(C)CC(=O)Nc1cccc(S(=O)(=O)N(C)c2ccccc2)c1	?	?	?	?	-22%	?
CCCC(=O)N1CCN(c2nc3ccc(Cl)cc3s2)CC1	.	11µM*	11%	50%	.	-20
CCNC(=O)/C(C#N)=C/c1c(N2CCN(c3cccc(Cl)c3)CC2)nc2c(C)cccn2c1=O	.	?	?	12µM*	.	-40
CCOC(=O)c1ccc(S(=O)(=O)Nc2nc3cc(S(=O)(=O)NC4=NCCCCC4)ccc3s2)cc1	5%[46.1 µM]	-18%	13µM*	-1%	-26%	0
CC[C@H]1OC(=O)C[C@@H](O)[C@H](C)[C@@H](O[C@@H]2O[C@H](C)[C@@H](O[C@H]3C[C@@](C)(O)[C@@H](O)[C@H](C)O3)[C@H](N(C)C)[C@H]2O)[C@@H](CC=O)C[C@@H](C)C(=O)/C=C/C(C)=C/[C@@H]1CO[C@@H]1O[C@H](C)[C@@H](O)[C@@H](OC)[C@H]1OC	.	-13%	.	.	.	13
CC(=O)Nc1ccc(-c2nnn(CC(=O)c3ccccc3)n2)cc1Cl	21%	-15%	?	?	15%	56
CN(C)c1nc(NCc2ccccc2)nc(N/N=C/c2ccc(Br)cc2)n1	.	6%	?	13µM*	.	-32
CCOC(=O)N1CCC(N2Cc3cccc(C(=O)N4CCN(c5cccc(C)c5C)CC4)c3C2=O)CC1	?	-37%	?	10µM*	-47%[46.1 µM]	1
Cc1ccc(/C(C#N)=C\c2cn(C)c3ccccc23)cc1	-2%	6.3µM*	.	-26%	.	.
O=S(=O)(c1cccc2ccccc12)N1CCN(c2ccc(Cl)c(Cl)c2)CC1	?	.	.	.	?	-1
Cc1ccc(-n2ncc3c(=O)n(CC(=O)NC4CCCCC4)cnc32)cc1	14%	8%	4.7µM*	2%	8%	-4
CCc1ccc(S(=O)(=O)NCc2cccs2)cc1	-7%	5%	-27%	14%	5%	-66*
CN(CC(=O)Nc1c(Cl)cccc1Cl)C(=O)c1ccc2ccccc2n1	27%	-7%	73%	37%	-7%	1
Cc1ccc(CCNS(=O)(=O)c2ccc3c(c2)NC(=O)CCS3)cc1	.	-26%	13µM*	8%	.	-37
Cc1sc2nc(CSC(C)C(=O)NC3(C#N)CCCCC3)[nH]c(=O)c2c1C (configuration not stated)	13%[46.1 µM]	4%	0%	0%	6%	-15
C=CCn1cc(-c2ccc(Cl)cc2)cc(C#N)c1=O	-9%	14%	-3%	.	-5%	-37
Cc1ccc(N(Cc2ccco2)C(=O)c2ccc(N3CCCCC3)c([N+](=O)[O-])c2)cc1	23µM*	?	12µM*	0%	?	-66*
Cc1cccc(Cl)c1NC(=O)N(C)c1ccccc1	.	.	.	.	.	54
CC(=O)c1ccc(OCC(=O)c2cc(C)n(-c3ccc4c(c3)OCO4)c2C)cc1	?	13µM*	0%	-14%	?	-40
CCn1c(=O)c(C(=O)CN(C)CC(=O)Nc2ccccc2Br)c(N)n(Cc2ccccc2)c1=O	?	?	?	10µM*	-22%	-7
S=C(N/N=C/c1ccc(Cl)cc1)N1CCOCC1	16%	8%	47%	54%	4%	-12
CCOc1ccc2nc(N3CCCC(C(=O)NCc4ccc(OC)cc4)C3)sc2c1 (configuration not stated)	?	.	.	.	.	57
COc1ccccc1C(=O)NCC(=O)N/N=C/c1cc(Br)ccc1OC(=O)/C=C\c1ccco1	2%	?	?	38%	10%	-37
CCOc1ccc(NC(=O)CN2CCCC2c2cccs2)cc1S(=O)(=O)N1CCCCC1 (configuration not stated)	?	?	?	12µM*	?	?
CN(C1CCCCC1)S(=O)(=O)c1ccc2c(c1)c(=O)c(C(=O)NCCc1ccccc1)cn2C	14%[46.1 µM]	.	.	.	26%[46.1 µM]	0
SMILES	MARV entry inh	HCV inh	Pf growth 96h	Pf growth 48h	LASV entry inh	HCMV inh
CCCn1c(CN2CCN(C(=O)OCC)CC2)nc2cc([N+](=O)[O-])ccc21	?	?	399%	-23%	?	-76*
O=C(NC1CCCCCCC1)c1cc(F)c(F)cc1Cl	.	18%	?	54%	.	-61*
COc1cc(CNC(=O)c2cccc(COc3ccc(Cl)cc3)c2)cc(OC)c1	?	7.9µM*	-24%	202%	?	-16
O=C(O)c1ccc(N/N=C/c2cc3c(cc2[N+](=O)[O-])OCO3)cc1	?	20%	74%	395%	13%[46.1 µM]	?
CC(=O)Nc1ccc(CC(=O)NCCC(c2ccccc2)c2ccccc2)cc1	?	?	-15%	-33%	0.89µM*	-20
COc1ccccc1C(=O)Nc1c(C)cc(Br)cc1C	.	?	?	-8%	.	-61*
CSc1nnc2n(-c3cccc(C)c3)c(=O)c3c4c(sc3n12)CCCC4	14%[46.1 µM]	.	.	.	0%[46.1 µM]	-13
CCCCn1c(-c2ccc(Br)cc2F)nc2c1c(=O)[nH]c(=O)n2CC(C)C	?	?	?	10µM*	?	14
CCc1ccc(CNC(=O)CSc2cc(=O)n(CC)c3ccccc23)cc1	8%[46.1 µM]	.	.	.	-18%[46.1 µM]	11
COc1cccc(-n2cc(CN(C)Cc3nc(Cc4ccccc4)no3)cn2)c1	-8%[46.1 µM]	3%	?	24%	?	5
Cc1cc(C)cc(NC(=O)C2C3C=CC4(O3)C2C(=O)N(CCN2CCCCC2)C4C(=O)NC2CCCCC2)c1 (configuration not stated)	-6%[46.1 µM]	-19%	10µM*	?	?	-8
CC1(C(=O)NS(=O)(=O)C2CC2)CCN(C(=O)COc2ccc(Cl)cc2Cl)C1 (configuration not stated)	.	.	.	.	.	26
CCOC(=O)c1c(C)[n+](-c2ccc(C)cc2)c(CC)c2cc(OC)c(OC)cc12	.	?	0.74µM*	0.83µM*	.	-81*
Cc1cccc(N2CCN(CCNC(=O)C3COc4ccccc4C3)CC2)c1C (configuration not stated)	.	.	.	.	14%[46.1 µM]	-4
